Reference: PubChem BioAssay AID2685 (National Center for Advancing Translational Sciences (NCATS), 2010)
In all, about 320,000 compounds went through this assay and about 2,100 (0.66%) were called active. About 53% were inconclusive and are not listed. Calls come from the whole dose curve; as a rule, active = well fitted inhibition curve with a large enough effect in the signal ratio, with a control signal flat (not every such curve was filed as active); inconclusive = small, poorly fitted or top-dose-only effect, or effect the other way, or a change in a side signal; inactive = flat fitted curve, though single readings scatter; the % refers to the signal ratio. Only a selection was taken, and actives are over-represented in it overall.

test: qHTS Assay for Lipid Storage Modulators in Drosophila S3 Cells; conditions: BODIPY lipid droplet fluorescence, 18-24 h, cells fed with added oleic acid; cell number change: measured here: cell count max response; series mostly up to 46.1 µM; lipid storage change, negative = inhibition: at the top concentration;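 for cell number change: cells counted by Cell Tracker Red CMTPX staining in the red channel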; for lipid storage change, negative = inhibition: % is set by controls: 0 for no effect and ±100 for the full control effect
How it was run: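 Laser-scanning cytometry quantifies lipid droplet accumulation (500–530 nm total intensity; droplet/cell object ratio) in oleic acid-fed (400 uM added) Drosophila S3 cells treated with a concentration series. 20 uM Triacsin C defined 100% inhibition.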
Potency is the fitted concentration of half-maximal effect.

SMILES	lipid storage change, negative = inhibition	cell number change	Potency	outcome
CC(=O)NC(c1ccco1)c1cc(F)c2cccnc2c1O (stereo not given)	-4.42% (inactive)	-4.72%		
COc1cccc(CNC(=O)CCC2CCCN(C(=O)c3cc(C)on3)C2)c1 (stereo not given)	3.38% (inactive)	6.95%		
O=C(N/N=C/c1cccc2ccccc12)c1ccncc1	1.15% (inactive)	0.153%		
CN(c1ccccc1)S(=O)(=O)c1cccc(NC(=O)c2ccncc2)c1	-23.7% (inactive)	0.47%		
COc1ccc(CC(NC(C)=O)C(=O)NC2CCN(C(=O)c3cccc(Cl)c3)CC2)cc1OC (stereo not given)	-3.02% (inactive)	-1.21%		
CCN(CC)S(=O)(=O)c1ccc(N2CCOCC2)c(NS(=O)(=O)c2ccc(OC)cc2)c1		-20.4%	20.6 µM (active)	
Cc1ccc(NC(=O)c2cccc(N3C(=O)C4C5CCC(C5)C4C3=O)c2)c(C)c1 (stereo not given)		26.1%		inactive
COC(=O)CCCCCN1C(=O)NC(c2ccccc2)C(C(=O)OCc2ccccc2)=C1C (stereo not given)	13.9% (inactive)	10%		
Cc1cc(C)nc(CCNC(=O)C2CCC(=O)N(Cc3ccccc3F)C2)n1 (stereo not given)	17.5% (inactive)	14.5%		
CS(=O)(=O)c1ccc2nc(NC(=O)Nc3cccc(Cl)c3)sc2c1		10.2%	16.4 µM (active)	
Cc1cc(Oc2nnnn2-c2ccccc2)ccc1Cl	-2.18% (inactive)			
O=C(CCN1CCN(CCO)CC1)Nc1ccc(Br)cc1	-8.8% (inactive)	0.964%		
CCCOC(=O)CCCC[C@H]1SC[C@@H](NC(=O)OC)[C@H]1NC(=O)OC	3.15% (inactive)	5.48%		
Cn1c(CNC(=O)c2ccc3c(c2)OCO3)nnc1SCC(=O)Nc1ccccc1F		3.42%		inactive
Cc1ccc2c(n1)CC(C)(C)C/C2=N\O	2.92% (inactive)	3.94%		
CCOC(=O)[C@H]1[C@H]2COc3ccc(Cl)cc3[C@@H]2N2C(=O)c3cc(C)ccc3NC(=O)[C@@]12C			1.64 µM (active)	
COc1ccccc1NC(=O)COC(=O)/C=C/c1ccc2c(c1)OCO2	3.62% (inactive)	18%		
O=C(NCC1CCCO1)C1CCN(C2CCN(C(=O)Cc3ccsc3)CC2)CC1 (stereo not given)		-8.37%		inactive
O=C(CCNC(=O)Cn1ccc2ccccc2c1=O)NCc1ccccn1	-0.0668% (inactive)	1.28%		
CCCCn1c(=O)[nH]c(=O)c2c1nc(-c1ccc(OCC)cc1)n2CC	13.4% (inactive)	-8.47%		
CCOc1ccc(NC(=O)CCC(=O)n2nc(C)cc2C)cc1	-4.91% (inactive)	1.15%		
COc1ccc(-c2noc(-c3ccccc3C(=O)Nc3cccc(OC)c3)n2)cc1	13.9% (inactive)	2.43%		
CCn1c(CNC(=O)COc2c(C)cccc2C)nnc1SCC(=O)Nc1nccs1	11.3% (inactive)	-11%		

SMILES	lipid storage change, negative = inhibition	cell number change	Potency	outcome
CCCCCCSc1ccc([C@@H]2[C@H]3C(=O)N(C)C(=O)[C@H]3[C@]3(C(=O)OC)CCCCN23)cc1			20.6 µM (active)	
CCN(CC)CCn1c(=N)n(CCO)c2ccccc21		-11.1%	3.26 µM (active)	
CCOC(=O)CSc1ncnc2c1cnn2-c1ccc(Cl)cc1		4.64%	0.184 µM (active)	
Cc1cc(Br)ccc1NC(=O)C(C)c1ccc([N+](=O)[O-])cc1 (stereo not given)		6.98%		inactive
COC(=O)c1ccc(NC(=O)CN2CCCC2)cc1	-7.98% (inactive)	-13.3%		
Cc1ccc(C(=O)OCC(=O)N2CCOCC2)cc1		-0.794%		inactive
Cn1c(=O)c(/C=C/c2ccc(F)cc2)nc2ccccc21	-6.81% (inactive)	-1.08%		
Cc1cc(C)c(OCC(=O)Nc2ccc(S(=O)(=O)N3CCCC3)cc2)c(C)c1				inactive
COc1ccc(/C=C2/C(=N)N3C(=NC2=O)Sc2cc(S(C)(=O)=O)ccc23)cc1OC	-5.29% (inactive)	20.5%		
CC(=O)c1nn(-c2ccccc2)cc1C(=O)c1cccc(Br)c1	18.9% (inactive)	-13.3%		
Cc1ccc2c(CC(=O)OCc3cc(=O)n4c(n3)sc3ccccc34)coc2c1	6.89% (inactive)	-0.183%		
O=C(O)C1CC=CCC1C(=O)Nc1cccc(F)c1 (stereo not given)	-11.4% (inactive)			
Cc1noc(C)c1S(=O)(=O)N1CCCC(C(=O)NCCc2ccc(Cl)cc2)C1 (stereo not given)				inactive
O=C(N/N=C/c1ccc(O)cc1)c1csc2c1CCCC2	-8.69% (inactive)			
CSc1ccccc1NC(=O)CN(c1cccc(C)c1)S(C)(=O)=O	11.7% (inactive)	-13.7%		
O=C(c1ccccc1Oc1ccccc1)N1CCN(c2ccc(F)cc2)CC1	-12.6% (inactive)	14.1%		
CN1CCN(c2ccccc2NC(=O)c2ccc(-c3ccccc3[N+](=O)[O-])o2)CC1		-10.4%	6.51 µM (active)	
C=CCNC(=O)c1onc(CSc2nc3ccccc3[nH]2)c1C(=O)NCC=C		-6.29%		inactive
CCOC(=O)CN1NC2(CCC(C)CC2)NC1=S (stereo not given)		16.5%	18.4 µM (active)	
CCCOc1ccc(C(=O)O)cc1	-24.9% (inactive)	0.594%		
N#C/C(=C\c1cccs1)C(=O)Nc1ccccn1	-4.46% (inactive)	9.59%		
COc1ccc(S(=O)(=O)N2CCCCC2)cc1NC(=O)CNc1ccc(F)cc1C	29% (inactive)	11.8%		
CCOc1ccc(NC(=O)C2C(c3ccccc3)C2(Cl)Cl)cc1 (stereo not given)		-15.7%	16.4 µM (active)	
